According to the supplement of paper PMC11732987, “Enantioselective OTUD7B fragment discovery through chemoproteomics screening and high-throughput optimisation” (Communications Chemistry, 2025):

Assays:
Experiment in all cases: log2 ratio of Biotin-Ahx-Ub-VS probe labelling (fragment/DMSO); higher = less target engagement (more negative = stronger competition), active = hit call of the paper (q ≤ 0.05, log2 ratio ≤ -1)
Settings in all cases: compound concentration: 200 uM; treatment time: 3 h
OTUD6B = molecular target: T1, OTUD6B (UniProt Q8N6M0)
T1 sequence (whole entry): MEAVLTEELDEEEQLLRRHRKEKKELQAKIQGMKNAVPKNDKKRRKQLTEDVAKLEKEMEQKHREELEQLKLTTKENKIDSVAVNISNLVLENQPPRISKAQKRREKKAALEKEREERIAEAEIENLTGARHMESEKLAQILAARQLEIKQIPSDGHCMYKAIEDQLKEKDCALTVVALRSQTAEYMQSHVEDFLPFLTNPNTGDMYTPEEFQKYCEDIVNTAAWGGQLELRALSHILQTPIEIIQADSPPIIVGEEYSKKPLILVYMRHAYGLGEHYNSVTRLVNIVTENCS
In short: (§1)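 The table lists average log2 ratios of fragment over vehicle, from an unpaired t-test on global-median-normalised Spectronaut label-free quantities. Proteins with ≥2 unique peptides were used. Samples were HEK293T lysate (495 µg) treated in triplicate with fragment at 200 µM or vehicle for 3 h, then with Biotin-Ahx-Ub-VS (0.5 µM final) for 1 h, with labelled DUBs NeutrAvidin-enriched and run by diaPASEF LC-MS/MS.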

OTUD7B = molecular target: T2, OTUD7B (UniProt Q6GQQ9)
T2 sequence (whole entry): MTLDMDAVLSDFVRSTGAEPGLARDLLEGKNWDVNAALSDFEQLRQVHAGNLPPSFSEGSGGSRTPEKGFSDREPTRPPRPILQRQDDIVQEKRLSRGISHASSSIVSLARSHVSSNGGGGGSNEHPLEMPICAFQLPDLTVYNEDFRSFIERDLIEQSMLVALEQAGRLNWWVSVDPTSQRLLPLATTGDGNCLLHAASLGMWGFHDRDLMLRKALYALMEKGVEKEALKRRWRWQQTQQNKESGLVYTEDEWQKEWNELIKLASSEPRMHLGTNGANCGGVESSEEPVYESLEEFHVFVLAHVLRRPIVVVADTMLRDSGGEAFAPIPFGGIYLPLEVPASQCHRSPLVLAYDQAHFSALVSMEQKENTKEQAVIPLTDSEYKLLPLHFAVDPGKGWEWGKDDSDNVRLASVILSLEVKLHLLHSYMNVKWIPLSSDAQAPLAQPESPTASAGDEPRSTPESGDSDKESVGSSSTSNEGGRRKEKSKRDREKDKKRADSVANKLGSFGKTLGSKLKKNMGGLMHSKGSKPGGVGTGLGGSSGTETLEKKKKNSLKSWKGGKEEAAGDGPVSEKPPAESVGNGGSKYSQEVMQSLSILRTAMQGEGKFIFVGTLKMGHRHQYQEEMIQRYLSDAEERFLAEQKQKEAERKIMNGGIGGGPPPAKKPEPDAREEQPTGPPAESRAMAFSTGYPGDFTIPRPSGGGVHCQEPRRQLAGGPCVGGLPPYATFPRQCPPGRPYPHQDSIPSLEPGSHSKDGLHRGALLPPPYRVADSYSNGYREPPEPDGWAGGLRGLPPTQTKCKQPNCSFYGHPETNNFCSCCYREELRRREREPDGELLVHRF
In short: as §1

PRPF8 = PRPF8 (UniProt Q6P2Q9)
In short: as §1

PSMD7 = molecular target: T3, PSMD7 (UniProt P51665)
T3 sequence (whole entry): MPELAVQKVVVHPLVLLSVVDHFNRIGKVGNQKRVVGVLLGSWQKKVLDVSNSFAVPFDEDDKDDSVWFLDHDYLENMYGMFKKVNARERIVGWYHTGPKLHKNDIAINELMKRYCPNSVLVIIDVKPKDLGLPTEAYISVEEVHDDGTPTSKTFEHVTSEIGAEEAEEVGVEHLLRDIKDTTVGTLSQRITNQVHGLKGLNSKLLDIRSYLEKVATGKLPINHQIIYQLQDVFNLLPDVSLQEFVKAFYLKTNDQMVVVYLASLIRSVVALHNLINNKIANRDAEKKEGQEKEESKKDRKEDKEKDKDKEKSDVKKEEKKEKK
In short: as §1

UCHL1 = UCHL1 (UniProt P09936)
In short: as §1

UCHL3 = molecular target: T4, UCHL3 (UniProt P15374)
T4 sequence (whole entry): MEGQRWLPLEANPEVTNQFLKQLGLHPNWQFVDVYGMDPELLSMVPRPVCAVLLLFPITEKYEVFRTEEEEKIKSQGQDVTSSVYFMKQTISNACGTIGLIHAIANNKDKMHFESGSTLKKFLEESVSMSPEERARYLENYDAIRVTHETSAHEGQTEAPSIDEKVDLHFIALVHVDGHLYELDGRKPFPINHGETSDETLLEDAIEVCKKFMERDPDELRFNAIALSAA
In short: as §1

UCHL5 = molecular target: T5, UCHL5 (UniProt Q9Y5K5)
T5 sequence (whole entry): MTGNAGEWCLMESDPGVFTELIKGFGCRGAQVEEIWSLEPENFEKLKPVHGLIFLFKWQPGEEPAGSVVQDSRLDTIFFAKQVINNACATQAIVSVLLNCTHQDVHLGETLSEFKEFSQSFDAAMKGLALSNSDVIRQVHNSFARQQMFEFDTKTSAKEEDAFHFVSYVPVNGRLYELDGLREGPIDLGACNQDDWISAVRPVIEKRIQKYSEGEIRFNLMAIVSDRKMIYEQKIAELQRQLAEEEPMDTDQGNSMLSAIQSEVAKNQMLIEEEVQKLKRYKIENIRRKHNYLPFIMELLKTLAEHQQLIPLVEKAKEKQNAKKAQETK
In short: as §1

USP10 = USP10 (UniProt Q14694)
In short: as §1

USP15 = molecular target: T6, USP15 (UniProt Q9Y4E8)
T6 sequence (whole entry): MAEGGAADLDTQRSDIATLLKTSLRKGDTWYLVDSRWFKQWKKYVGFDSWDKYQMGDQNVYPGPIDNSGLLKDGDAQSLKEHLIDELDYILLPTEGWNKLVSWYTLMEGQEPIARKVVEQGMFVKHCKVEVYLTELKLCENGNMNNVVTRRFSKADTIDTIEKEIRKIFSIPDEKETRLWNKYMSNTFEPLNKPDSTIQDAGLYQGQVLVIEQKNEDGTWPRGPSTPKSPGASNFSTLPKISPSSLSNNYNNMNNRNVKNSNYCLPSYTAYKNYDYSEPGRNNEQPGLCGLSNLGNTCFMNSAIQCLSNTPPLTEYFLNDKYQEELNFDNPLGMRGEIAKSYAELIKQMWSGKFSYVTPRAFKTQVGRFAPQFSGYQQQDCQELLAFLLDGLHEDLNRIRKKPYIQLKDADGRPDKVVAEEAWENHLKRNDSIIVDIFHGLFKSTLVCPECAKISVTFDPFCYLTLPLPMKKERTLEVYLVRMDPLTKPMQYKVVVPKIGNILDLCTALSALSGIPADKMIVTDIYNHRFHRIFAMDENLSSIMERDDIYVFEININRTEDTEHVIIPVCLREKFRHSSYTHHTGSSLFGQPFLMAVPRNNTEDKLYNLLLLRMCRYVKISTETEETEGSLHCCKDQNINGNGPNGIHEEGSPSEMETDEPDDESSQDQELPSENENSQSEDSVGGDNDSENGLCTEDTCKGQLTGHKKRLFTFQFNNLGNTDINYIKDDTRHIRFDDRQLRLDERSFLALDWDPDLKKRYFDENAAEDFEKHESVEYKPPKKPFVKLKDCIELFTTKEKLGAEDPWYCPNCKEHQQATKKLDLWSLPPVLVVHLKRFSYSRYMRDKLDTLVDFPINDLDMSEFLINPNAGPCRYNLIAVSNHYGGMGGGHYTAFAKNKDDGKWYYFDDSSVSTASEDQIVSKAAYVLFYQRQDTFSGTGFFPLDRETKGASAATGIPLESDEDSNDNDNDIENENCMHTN
In short: as §1

USP16 = USP16 (UniProt Q9Y5T5)
In short: as §1

Measured: log2 ratio of Biotin-Ahx-Ub-VS probe labelling

USP16, sequence (Q9Y5T5 whole entry, looked up): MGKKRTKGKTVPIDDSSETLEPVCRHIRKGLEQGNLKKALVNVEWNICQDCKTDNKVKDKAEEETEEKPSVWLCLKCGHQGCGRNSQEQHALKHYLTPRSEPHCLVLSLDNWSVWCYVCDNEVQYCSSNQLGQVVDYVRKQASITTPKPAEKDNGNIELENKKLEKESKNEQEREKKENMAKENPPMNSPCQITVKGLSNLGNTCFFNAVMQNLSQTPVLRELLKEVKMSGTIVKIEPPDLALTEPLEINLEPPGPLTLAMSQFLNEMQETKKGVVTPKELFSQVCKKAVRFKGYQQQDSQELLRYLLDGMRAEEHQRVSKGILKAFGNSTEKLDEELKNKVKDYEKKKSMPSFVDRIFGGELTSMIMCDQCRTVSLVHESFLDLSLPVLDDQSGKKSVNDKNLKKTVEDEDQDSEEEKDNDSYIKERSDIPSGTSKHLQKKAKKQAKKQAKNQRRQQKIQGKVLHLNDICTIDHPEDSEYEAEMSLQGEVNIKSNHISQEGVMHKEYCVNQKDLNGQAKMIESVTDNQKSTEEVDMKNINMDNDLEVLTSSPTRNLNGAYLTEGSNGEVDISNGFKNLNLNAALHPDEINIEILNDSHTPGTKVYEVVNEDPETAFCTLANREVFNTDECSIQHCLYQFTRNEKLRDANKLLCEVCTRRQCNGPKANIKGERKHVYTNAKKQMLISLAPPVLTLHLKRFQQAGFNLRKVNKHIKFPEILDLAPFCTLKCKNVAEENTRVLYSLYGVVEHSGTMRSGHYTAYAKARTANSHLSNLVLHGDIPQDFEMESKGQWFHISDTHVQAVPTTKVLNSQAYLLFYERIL
UCHL1, sequence (P09936 whole entry, looked up): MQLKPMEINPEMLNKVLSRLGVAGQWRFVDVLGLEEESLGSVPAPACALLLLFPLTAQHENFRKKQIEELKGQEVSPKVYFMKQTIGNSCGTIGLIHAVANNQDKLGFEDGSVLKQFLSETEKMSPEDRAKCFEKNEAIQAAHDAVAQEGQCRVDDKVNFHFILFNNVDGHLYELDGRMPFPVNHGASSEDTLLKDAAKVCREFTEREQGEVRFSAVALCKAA
USP10, sequence (Q14694 whole entry): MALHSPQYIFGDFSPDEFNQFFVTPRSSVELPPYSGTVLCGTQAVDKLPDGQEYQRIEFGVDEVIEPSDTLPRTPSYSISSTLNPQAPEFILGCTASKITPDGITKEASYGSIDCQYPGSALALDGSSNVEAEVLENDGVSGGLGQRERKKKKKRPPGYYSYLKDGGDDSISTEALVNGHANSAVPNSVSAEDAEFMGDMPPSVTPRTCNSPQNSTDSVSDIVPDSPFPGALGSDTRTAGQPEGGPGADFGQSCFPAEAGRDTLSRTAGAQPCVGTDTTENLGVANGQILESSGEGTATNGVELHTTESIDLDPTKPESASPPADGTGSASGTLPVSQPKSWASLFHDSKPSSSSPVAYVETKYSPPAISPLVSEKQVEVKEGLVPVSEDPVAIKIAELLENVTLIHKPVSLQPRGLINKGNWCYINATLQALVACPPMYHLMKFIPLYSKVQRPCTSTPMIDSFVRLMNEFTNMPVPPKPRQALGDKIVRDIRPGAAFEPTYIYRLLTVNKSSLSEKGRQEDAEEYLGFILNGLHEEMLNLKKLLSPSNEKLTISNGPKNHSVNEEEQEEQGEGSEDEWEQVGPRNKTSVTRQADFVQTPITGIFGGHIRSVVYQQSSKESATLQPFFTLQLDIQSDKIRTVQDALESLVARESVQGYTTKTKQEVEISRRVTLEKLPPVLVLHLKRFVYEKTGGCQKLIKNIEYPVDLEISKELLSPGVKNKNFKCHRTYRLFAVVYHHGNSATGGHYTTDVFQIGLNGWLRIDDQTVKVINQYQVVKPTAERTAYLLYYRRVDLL

O=C(CCl)N1CCOCC1C1CC1 (stereo not given)
inactive: OTUD6B -0.211 | OTUD7B -0.512 | PRPF8 -0.182 | PSMD7 -0.142 | UCHL3 0.225 | UCHL5 -0.257 | USP10 -0.0983 | USP15 -0.122 | USP16 -0.345
active: UCHL1 -1.92
